Measured values as given in PubChem BioAssay (NCATS).
Inconclusive results are not listed. The source made the active and inactive calls. Unless noted, calls follow the shape of the dose curve; as a rule, active = well fitted curve in the direction sought with a large enough effect; inconclusive = small, poorly fitted or top-dose-only effect, or another doubt; inactive = no such curve, though single readings can be large; an effect the other way counts as inactive or inconclusive.

Legend:
[1] = tested on: Zika virus NS2B-NS3 protease; experiment: Primary screen GU AMC qHTS for Zika virus inhibitors (AID 1347154);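 also: 0% = no-inhibitor control and -100% = no-enzyme control; nearly all actives have a fitted effect of over 70% in size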
Procedure, shortened: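 Fluorogenic AMC-substrate cleavage by noncovalent NS2B-NS3 protease complex (25 nM, pH 8.0 Tris buffer with Tween 20) followed for 15 minutes at room temperature (~20% conversion). Percent inhibition from ex340/em450 signal change, fitted by 4-parameter Hill equation.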

[2] = Counterscreen qHTS for small molecule stabilizers of the endoplasmic reticulum resident proteome: GLuc-NoTag assay (AID 1508627);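 also: SH-SY5Y cells given compound then 100 nM thapsigargin to empty ER calcium; 0% = thapsigargin alone and -100% = DMSO vehicle control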
Procedure, shortened: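 Luminescence of Gaussia luciferase secreted into the medium (coelenterazine, 0.07x final, unlysed cells) was the read-out. Human SH-SY5Y neuroblastoma cells constitutively secreting untagged GLuc received compound for 19 h, then 100 nM thapsigargin for 4 h.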

[3] = molecular target: Cytochrome P450 1A2 (Homo sapiens) (UniProt P05177); experiment: p450-cyp1a2 (AID 410; calls by dose curve;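 also: -100% = full effect of reference inhibitor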)
Cytochrome P450 1A2 (Homo sapiens), sequence (P05177 whole entry, looked up): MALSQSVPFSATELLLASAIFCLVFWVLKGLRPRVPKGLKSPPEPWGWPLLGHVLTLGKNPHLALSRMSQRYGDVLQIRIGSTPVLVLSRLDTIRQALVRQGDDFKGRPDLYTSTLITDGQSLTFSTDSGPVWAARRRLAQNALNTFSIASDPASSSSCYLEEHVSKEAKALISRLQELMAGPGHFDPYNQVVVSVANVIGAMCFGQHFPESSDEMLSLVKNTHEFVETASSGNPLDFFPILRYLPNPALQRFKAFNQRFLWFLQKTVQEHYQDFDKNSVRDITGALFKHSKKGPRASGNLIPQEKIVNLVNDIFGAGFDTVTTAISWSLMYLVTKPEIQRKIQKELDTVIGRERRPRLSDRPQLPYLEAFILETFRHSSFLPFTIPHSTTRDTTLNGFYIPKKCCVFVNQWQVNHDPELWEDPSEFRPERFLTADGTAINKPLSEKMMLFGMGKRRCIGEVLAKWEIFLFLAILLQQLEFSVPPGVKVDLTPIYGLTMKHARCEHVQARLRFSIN
Procedure, shortened: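 Luminescent readout of luciferin formed from Luciferin-ME by human CYP1A2; data normalized against complete inhibition by 57 uM furafylline. Enzyme 20nM, substrate 100uM at Km, 100mM KPO4 buffer, 60 min reaction at room temperature.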

[4] = molecular target: Glucocorticoid receptor (Homo sapiens) (UniProt P04150); experiment: GR-GFP Redistribution (AID 450;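 active = compounds whose dose series gives a full or clear partial fitted curve of increased nuclear translocation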; also: potency is read from the fitted curve at half-maximal effect); details: U2OS GR-GFP nuclear translocation, laser cytometry, 2 h
Glucocorticoid receptor (Homo sapiens), sequence (P04150 whole entry, looked up, the tested form may be a part): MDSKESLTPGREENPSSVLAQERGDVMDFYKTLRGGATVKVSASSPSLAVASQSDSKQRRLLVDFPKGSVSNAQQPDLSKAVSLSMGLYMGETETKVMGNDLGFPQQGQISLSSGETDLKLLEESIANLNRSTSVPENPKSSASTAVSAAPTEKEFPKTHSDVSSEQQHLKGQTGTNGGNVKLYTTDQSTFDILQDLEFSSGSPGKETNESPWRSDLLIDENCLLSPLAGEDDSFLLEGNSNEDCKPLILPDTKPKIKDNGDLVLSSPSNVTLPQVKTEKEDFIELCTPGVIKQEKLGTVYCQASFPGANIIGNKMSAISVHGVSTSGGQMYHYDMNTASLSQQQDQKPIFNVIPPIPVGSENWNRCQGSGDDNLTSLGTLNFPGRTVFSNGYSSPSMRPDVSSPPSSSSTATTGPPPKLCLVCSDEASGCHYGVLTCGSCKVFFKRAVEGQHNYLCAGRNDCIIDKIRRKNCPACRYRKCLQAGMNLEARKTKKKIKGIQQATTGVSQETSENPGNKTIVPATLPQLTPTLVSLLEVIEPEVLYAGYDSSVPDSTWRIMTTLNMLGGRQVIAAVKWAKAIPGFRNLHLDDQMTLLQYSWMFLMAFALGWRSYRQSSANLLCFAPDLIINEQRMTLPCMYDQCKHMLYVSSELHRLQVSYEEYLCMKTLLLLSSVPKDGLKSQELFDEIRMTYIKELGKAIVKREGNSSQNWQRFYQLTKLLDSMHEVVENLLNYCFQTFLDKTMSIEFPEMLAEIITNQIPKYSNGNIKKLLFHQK

[5] = molecular target: Glucocorticoid receptor (Homo sapiens) (UniProt P04150); experiment: GR-EFC Redistribution (AID 451; calls by dose curve; also: potency is read from the fitted curve at half-maximal effect); details: CHO-K1 GR-EFC translocation, beta-gal luminescence, 2 h
Procedure, shortened: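 Translocation of GR-ED fusion to nuclear EA restores b-gal, read by luminescence after 1 h room-temperature detection. Engineered CHO-K1 biosensor cells, 1,000/well, exposed 2 h at 37 C to titrations up to 46 uM final.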

[6] = molecular target: Mitogen-activated protein kinase 10 (Mus musculus) (UniProt Q61831); experiment: JNK3 AlphaScreen Assay (AID 530; active = well fitted curve in either direction with a large enough effect, not every such curve was filed as active;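 also: kinase came from lysate of stimulated human HepG2 cells; signal reports phosphorylation of biotinylated GST-cJun 1-79 at Ser73 with 10 µM ATP; % is scaled to controls: 0 for no effect and ±100 for the full control effect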)
Procedure, shortened: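 Compound titrations were preincubated 15 minutes at room temperature with substrate, antibody and pre-activated JNK3-containing HepG2 lysate. Reactions were started with 10 uM ATP and stopped with EDTA-containing bead buffer for AlphaScreen detection.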

[7] = molecular target: 3',5'-cyclic-AMP phosphodiesterase 4B (Homo sapiens) (UniProt Q07343); experiment: qHTS Assay for Inhibitors of PDE-IV (AID 607; active = well fitted activation curve with a large enough effect in the main read-out, with a control signal flat, not every such curve was filed as active; also: % of control where 0% means no effect)
3',5'-cyclic-AMP phosphodiesterase 4B (Homo sapiens), sequence (Q07343 whole entry, looked up): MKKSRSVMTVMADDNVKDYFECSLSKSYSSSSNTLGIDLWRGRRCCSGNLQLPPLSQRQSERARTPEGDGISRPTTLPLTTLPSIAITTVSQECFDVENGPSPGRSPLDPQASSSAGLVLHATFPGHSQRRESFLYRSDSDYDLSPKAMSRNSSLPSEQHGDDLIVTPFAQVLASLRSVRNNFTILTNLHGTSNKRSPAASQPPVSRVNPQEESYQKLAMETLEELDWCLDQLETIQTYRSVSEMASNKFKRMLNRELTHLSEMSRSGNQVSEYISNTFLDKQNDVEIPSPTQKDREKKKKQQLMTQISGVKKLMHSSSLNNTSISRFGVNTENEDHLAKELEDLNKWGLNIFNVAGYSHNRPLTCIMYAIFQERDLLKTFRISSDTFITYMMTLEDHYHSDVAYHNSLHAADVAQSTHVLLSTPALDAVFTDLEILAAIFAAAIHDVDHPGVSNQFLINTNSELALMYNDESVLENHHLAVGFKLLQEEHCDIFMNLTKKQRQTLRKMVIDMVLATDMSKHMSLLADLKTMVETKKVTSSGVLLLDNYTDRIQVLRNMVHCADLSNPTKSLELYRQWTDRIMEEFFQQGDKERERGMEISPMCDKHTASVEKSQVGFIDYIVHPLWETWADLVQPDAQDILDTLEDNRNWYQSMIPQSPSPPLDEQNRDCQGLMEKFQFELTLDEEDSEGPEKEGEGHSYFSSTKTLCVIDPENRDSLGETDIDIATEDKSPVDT
Procedure, shortened: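 The readout is membrane depolarisation from a cAMP-sensing CNG channel, detected with a potential dye at ex 535/em 590. Cells were HEK293-derived (endogenous PDE-IV) at 1000 cells/well, titrated up to 22.9 uM final.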

[8] = qHTS Assay for Lipid Storage Modulators (AID 1519; calls by dose curve; as to activity change, negative = inhibition: % is scaled to controls: 0 for no effect and ±100 for the full control effect); details: Drosophila S3 cells, BODIPY lipid droplet/cell ratio, laser cytometry, cells loaded with oleic acid
Procedure, shortened: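 Cells seeded at 5,000 per well were treated with compounds over a concentration series and loaded with oleic acid (400 uM, as added). Lipid droplet fluorescence (488 nm excitation, 500-530 nm channel) was read by laser-scanning cytometry and normalized to 20 uM Triacsin C.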

[9] = molecular target: Ubiquitin carboxyl-terminal hydrolase 1 (Homo sapiens) (UniProt O94782); experiment: Inhibitors of USP1/UAF1: Pilot qHTS (AID 504865);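 also: rhodamine fluorescence freed from ubiquitin-rhodamine substrate followed over time; top concentration of the series differs between compounds; % is scaled to controls: 0 for no effect and ±100 for the full control effect; nearly all actives have a fitted effect of over 35% in size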
Ubiquitin carboxyl-terminal hydrolase 1 (Homo sapiens), sequence (O94782 whole entry, looked up): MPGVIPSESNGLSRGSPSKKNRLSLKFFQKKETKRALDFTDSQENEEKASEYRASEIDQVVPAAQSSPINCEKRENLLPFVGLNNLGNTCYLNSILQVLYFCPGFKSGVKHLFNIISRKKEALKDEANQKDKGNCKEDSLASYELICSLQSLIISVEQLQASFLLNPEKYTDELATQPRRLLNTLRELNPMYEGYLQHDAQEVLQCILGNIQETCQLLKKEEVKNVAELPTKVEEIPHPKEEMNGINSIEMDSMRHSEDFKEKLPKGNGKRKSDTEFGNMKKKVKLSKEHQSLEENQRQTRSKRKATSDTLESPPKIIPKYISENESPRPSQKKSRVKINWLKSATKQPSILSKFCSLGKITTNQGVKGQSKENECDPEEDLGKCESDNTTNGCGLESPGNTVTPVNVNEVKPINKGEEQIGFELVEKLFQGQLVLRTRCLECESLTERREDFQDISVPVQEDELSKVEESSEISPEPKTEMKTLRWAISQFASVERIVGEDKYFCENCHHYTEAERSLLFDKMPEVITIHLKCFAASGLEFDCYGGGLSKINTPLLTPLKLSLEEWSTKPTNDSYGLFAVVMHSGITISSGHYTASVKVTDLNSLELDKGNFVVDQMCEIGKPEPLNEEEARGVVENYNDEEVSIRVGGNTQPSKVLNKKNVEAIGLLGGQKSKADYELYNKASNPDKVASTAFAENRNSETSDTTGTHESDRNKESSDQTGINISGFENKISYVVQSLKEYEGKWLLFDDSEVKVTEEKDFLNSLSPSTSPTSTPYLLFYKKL
Procedure, shortened: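 Deubiquitinase activity followed as kinetic rhodamine fluorescence release from 150 nM Ub-Rho. 1 nM USP1/UAF1 with compound, after 15 min room-temperature preincubation, in HEPES pH 7.8 buffer containing TCEP, EDTA, BSA and Tween-20.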

[10] = molecular target: DNA dC->dU-editing enzyme APOBEC-3G (Homo sapiens) (UniProt Q9HC16); experiment: qHTS for inhibitors of Vif-A3G interactions: Validation (AID 588379); also: 0% is about no effect
DNA dC->dU-editing enzyme APOBEC-3G (Homo sapiens), sequence (Q9HC16 whole entry, looked up): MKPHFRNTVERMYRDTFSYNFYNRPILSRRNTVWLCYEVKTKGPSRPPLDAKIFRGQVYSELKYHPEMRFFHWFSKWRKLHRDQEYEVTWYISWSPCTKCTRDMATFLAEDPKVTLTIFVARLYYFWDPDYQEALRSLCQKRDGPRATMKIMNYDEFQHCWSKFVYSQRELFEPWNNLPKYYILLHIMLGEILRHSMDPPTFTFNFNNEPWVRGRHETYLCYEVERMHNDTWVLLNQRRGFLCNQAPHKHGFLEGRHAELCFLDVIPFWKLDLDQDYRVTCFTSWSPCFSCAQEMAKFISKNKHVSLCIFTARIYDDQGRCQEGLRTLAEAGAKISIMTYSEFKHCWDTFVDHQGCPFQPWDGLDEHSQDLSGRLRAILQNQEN
Procedure, shortened: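 HeLa cells stably expressing Vif and A3G-eYFP, 700 cells/well, incubated overnight at 37 deg C, then exposed to compound overnight at 37 deg C. Inhibition of Vif-mediated degradation read as increased yellow fluorescence (Ex 488/Em 500-530) by laser-scanning cytometry.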

[11] = Confirmatory qHTS for small molecule stabilizers of the endoplasmic reticulum resident proteome: Secreted ER Calcium Modulated Protein (SERCaMP) assay (AID 1508628); also: potency is read from the fitted curve at half-maximal effect; nearly all actives have a fitted effect of over 40% in size
Procedure, shortened: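 SH-SY5Y cells stably expressing GLuc-SERCaMP, treated 16 h with compound (primary 1.53, 7.67, 38.3 uM; confirmation 11 concentrations, up to 76.6 uM), then 100 nM thapsigargin for 4 h. Secreted Gaussia luciferase in medium read by coelenterazine luminescence.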

[12] = Cell Viability qHTS for small molecule stabilizers of the endoplasmic reticulum resident proteome (AID 1508629); details: cell viability counter-screen, 100 nM thapsigargin for final 4 h;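 also: human SH-SY5Y neuroblastoma cells carrying the GLuc-SERCaMP reporter; compound exposure about 46 h in total before the viability read; % is scaled to controls: 0 for no effect and ±100 for the full control effect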

c1ncc(CCCC2CCNCC2)[nH]1
inactive: Potency [1] | Potency [2]

COc1ccc(NS(=O)(=O)c2ccc(I)cc2)cc1N1CCN(C)CC1
18.9%: max response ([8]; measured here: cell count channel max response)
inactive: Potency [3] | Potency [4] > 46 µM | Potency [5] > 46 µM | Potency [6] | Potency [7] | activity change, negative = inhibition ([8]; at 57.5 µM (top of the series)) 12.5% | Potency [9] | Potency [10] | Potency [1] | Potency [2] | max response [12] -15.1%
28.9%: max response ([8]; measured here: lipid channel max response)
active: Potency [11] 7.94 µM

CN1C[C@H](C(=O)N[C@]2(C)O[C@@]3(O)[C@H]4CCCN4C(=O)[C@H](Cc4ccccc4)N3C2=O)C[C@H]2c3cccc4[nH]cc(c34)C[C@@H]21
inactive: Potency [4] > 46 µM | Potency [5] > 46 µM | Potency [10] | Potency [1] | Potency [2] | max response [12] 18%
active: Potency [11] 25.1 µM
